Inconclusive results are not listed. Activity calls are given as the source filed them. The calls were made as follows, unless noted: active = hit-call score of the fitted dose curve at least 0.9, where 1 is the maximum; inconclusive = response in the unintended direction; inactive = score below 0.9.
What was measured:
[1] = biological target: Retinoic acid receptor alpha (Homo sapiens) (UniProt P10276); assay: ATG_RARa_TRANS: Attagene TRANS-FACTORIAL HepG2 Assay for human Retinoic Acid Receptor alpha (RARa) (AID 2283005)
How it was run: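 HepG2 cells transiently transfected with multiple reporter units expressing chimeric RARα-GAL4 fusion, with GAL4-UAS-driven reporters. After 24 h compound exposure, reporter mRNA induction quantified by RT-PCR and capillary electrophoresis with fluorescent labeling; gain-of-signal fitted relative to DMSO control.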

[2] = biological target: D(1A) dopamine receptor (Homo sapiens) (UniProt P21728); assay: NVS_GPCR_hDRD1: NovaScreen (NVS) G Protein-Coupled Receptor Assay for human Dopamine Receptor D1 (DRD1) (AID 2283269)
How it was run: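 Extracted HEK293 DRD1 is incubated 1 h with compound and a tritiated or iodinated radioligand, then filtered and counted. Screening runs 25 uM in duplicate with on-plate positive and negative controls.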

[3] = biological target: human Retinoic Acid Receptor gamma (RARg), RARG (gene 5916) (UniProt P13631); assay: ATG_RARg_TRANS: Attagene TRANS-FACTORIAL HepG2 Assay for human Retinoic Acid Receptor gamma (RARg) (AID 2283009)
How it was run: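 HepG2 cells transiently transfected with multiplexed reporter units expressing chimeric RARg-GAL4 and GAL4-UAS-driven reporters; 24 h compound exposure. Reporter mRNA quantified by RT-PCR with fluorescent labelling and capillary electrophoresis; gain-of-signal fitted relative to DMSO baseline.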

[4] = system: Sodium/Iodide Symporter (NIS), SLC5A5 (gene 6528); assay: CPHEA_Stoker_NIS_Inhibition_RAIU: CPHEA's Radioactive Iodide Uptake (RAIU) Assay for Sodium/Iodide Symporter (NIS) Inhibition, Stoker and Laws Labs (AID 2283841)
How it was run: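 Test chemicals, six concentrations from 0.001 to 100uM in 0.5% DMSO, were co-incubated with carrier-free 125I (final 329pM) on hNIS-HEK293T-EPA monolayers in pH 7.4 HEPES-buffered HBSS. Plates stood 2 hours at room temperature, then were washed cold and counted.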

[5] = CPHEA_Stoker_NIS_Cytotoxicity: Cytotoxicity Assessment for CPHEA's Radioactive Iodide Uptake (RAIU) Assay for Sodium/Iodide Symporter (NIS) Inhibition, Stoker and Laws Labs (AID 2283897)
How it was run: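 Viability in hNIS-HEK293T-EPA cells is scored as a drop in luciferase-detected ATP following 2-hour room-temperature exposure (0.001–100uM; triplicate wells, three cell passages), with DMSO as negative control.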

[6] = biological target: Androgen Receptor/SRC-1 Co-activator, AR (gene 367) (UniProt P10275); assay: OT_AR_ARSRC1_0960: Odyssey Thera (OT) 16-hour HEK293T Protein-Complementation Assay for Androgen Receptor/SRC-1 Co-activator (AID 2283353);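 also: actives raise the signal above DMSO so potency reflects increased AR and SRC-1 complex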
How it was run: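 HEK293T cells stably expressing AR and SRC-1 fused to split Venus YFP fragments via (Gly4Ser)2 linkers were dosed for 16 h. Nuclear/cytoplasmic fluorescence ratio at 488 nm, ≥400 cells per image, fitted for gain of signal versus DMSO.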

[7] = biological target: Androgen Receptor/SRC-1 Co-activator, AR (gene 367) (UniProt P10275); assay: OT_AR_ARSRC1_0480: Odyssey Thera (OT) 8-hour HEK293T Protein-Complementation Assay for Androgen Receptor/SRC-1 Co-activator (AID 2283354);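 also: hits raise the complementation signal above DMSO so AC50 marks enhancers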
How it was run: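 HEK293T cells stably expressing AR and SRC-1 fused to split Venus YFP fragments via (Gly4Ser)2 linkers were read 8 h after compound dosing. Complementation was imaged at 488 and 635nm, and nuclear/cytoplasmic fluorescence ratio (488nm) was taken over ≥400 cells; gain-of-signal versus DMSO.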

[8] = biological target: Agonist Androgen Response Element (ARE), AR (gene 367) (UniProt P10275); assay: OT_AR_ARELUC_AG_1440: Odyssey Thera (OT) 24-hour CHO-K1 Luciferase Assay for Agonist Androgen Response Element (ARE) (AID 2283379)
How it was run: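 Seed CHO-K1 cells; dose compounds for 24 h; add D-luciferin plus ATP in PBS; read luminescence. Signal increase relative to vehicle defines agonist activity, with at least 3 replicate wells per sample.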

[9] = biological target: Ratio of Nucleoli Translocation and Cytoplasm, AR (gene 367) (UniProt P10275); assay: UPITT_HCI_U2OS_AR_TIF2_Nucleoli_Cytoplasm_Ratio_Antagonist: University of Pittsburgh U2OS Androgen Receptor-Transcriptional Intermediary Factor 2 (AR-TIF2) Antagonism High Content Imaging Assay for Ratio of Nucleoli Translocation and Cytoplasm (AID 2283999);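 also: antagonists lower the DHT-driven ratio of nucleolar to cytoplasmic red signal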
How it was run: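 U2OS cells expressing RFP-tagged human AR and GFP-tagged TIF2; compounds tested at 20 uM final (0.2% DMSO) in primary screen, 0.195–50 uM (0.5% DMSO) for concentration response. Readout: nucleolar-to-cytoplasmic red fluorescence ratio by high-content imaging, fitted relative to DHT.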

[10] = CCTE_Deisenroth_AIME_384WELL_CTox_Inactive: Cytotoxicity Assessment (CTOX) in CCTE's 384-well Estrogen Receptor Transactivation Assay without AIME metabolic competence (metabolism negative), Deisenroth Lab (AID 2284039);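 also: cell viability via live-cell protease substrate cleaved to fluorescent probe; cells exposed 24 h to medium preincubated 2 h with alginate-water beads without S9; loss of fluorescence signal means loss of viability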
How it was run: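 Fluorescence from a live-cell protease substrate, read after 24 h in VM7Luc4E2 cells, indicated viability. Test medium came from a 2 h AIME step without hepatic S9 (alginate-water microspheres); concentrations spanned 0.002 - 200 uM, single technical replicate per run.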

[11] = CEETOX_H295R_ESTRADIOL: CeeTox H295R High-throughput Steroidogenesis Assay for Estradiol (AID 2283440; active = hit-call score of the fitted dose curve at least 0.9, where 1 is the maximum; inactive = score below 0.9;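 also: estradiol secreted into medium quantified by LC-MS/MS after dansyl derivatisation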); conditions: actives raise or lower the signal
How it was run: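 H295R adrenocortical cells were prestimulated with 10 uM forskolin for 48 h, then exposed to test chemical in 0.1% DMSO for 48 h. Medium estradiol was extracted with MTBE, dansyl-derivatized and quantified by HPLC-MS/MS; bidirectional fit versus DMSO.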

[12] = CEETOX_H295R_ESTRONE: CeeTox H295R High-throughput Steroidogenesis Assay for Estrone (AID 2283441; active = hit-call score of the fitted dose curve at least 0.9, where 1 is the maximum; inactive = score below 0.9;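 also: estrone secreted into medium measured by LC-MS/MS after dansyl derivatization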); conditions: actives raise or lower the signal
How it was run: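 H295R cells; 48 h forskolin (10 uM) prestimulation; 48 h compound exposure, 0.1% DMSO final. Medium estrone: MTBE extraction, dansyl derivatization, HPLC-MS/MS. Bidirectional fit vs DMSO.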

[13] = biological target: rat Thyrotropin Releasing Hormone Receptor (TRH), Trhr (gene 25570) (UniProt Q01717); assay: NVS_GPCR_rTRH: NovaScreen (NVS) G Protein-Coupled Receptor Assay for rat Thyrotropin Releasing Hormone Receptor (TRH) (AID 2283329);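 also: hit means lower bound tracer signal versus DMSO baseline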
How it was run: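 Test compounds are screened at 25 uM in duplicate against radioligand binding in rat forebrain membranes, with active pairs followed up over a concentration range. Detection uses filter-based radiodetection after a 4 h exposure.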

[14] = CCTE_Shafer_MEA_dev_firing_rate_mean: CCTE's Neural Network Formation Assay for Mean Firing Rate, Shafer Lab (AID 2284031; active = hit-call score of the fitted dose curve at least 0.9, where 1 is the maximum; inactive = score below 0.9;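 as to AC50: curve fitted for loss of firing so AC50 reflects decreased mean firing rate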)
How it was run: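 Primary rat cortical neurons on 48-well, 16-electrode MEAs (PEI-coated, laminin at plating), exposed from day 0 with compound renewed at DIV 5 and 9. Spikes recorded DIV 5, 7, 9, 12; well-mean firing rate collapsed to trapezoidal AUC, loss-of-signal vs DMSO.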

[15] = CCTE_Shafer_MEA_dev_per_burst_spike_percent: CCTE's Neural Network Formation Assay for Percent of Spikes in a Burst, Shafer Lab (AID 2284032; active = hit-call score of the fitted dose curve at least 0.9, where 1 is the maximum; inactive = score below 0.9;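 as to AC50: fitted as a decrease in burst spike percentage below DMSO baseline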)
How it was run: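 Rat primary cortical neurons on 16-electrode MEA wells, dosed from plating day 0 for 12 days with renewal on DIV 5 and 9; spikes-in-bursts percentage averaged over bursting electrodes, collapsed as AUC across days 5, 7, 9, 12; loss direction versus DMSO.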

[16] = CCTE_Shafer_MEA_dev_active_electrodes_number: CCTE's Neural Network Formation Assay for Number of Active Electrodes, Shafer Lab (AID 2284040);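 as to AC50: potency for loss of active electrodes versus DMSO so lower counts are hits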
How it was run: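 Rat cortical primary cultures, 1.5 x 10^5 cells/well, PEI-coated MEA, laminin drop. Continuous exposure DIV 0–12; full media/compound change DIV 5, 9. Readout: electrodes with mean firing ≥5 spikes/min; AUC across days; loss vs DMSO.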

[17] = biological target: Bile acid receptor (Homo sapiens) (UniProt Q96RI1); assay: NVS_NR_hFXR_Agonist: NovaScreen (NVS) Nuclear Receptor Binding Assay for human Farnesoid X Receptor Agonism (FXR) (AID 2283347)
How it was run: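 Cell-free TR-FRET binding assay with extracted human FXR protein, agonist format, read 1 h after dosing. Primary screen at 25 uM single concentration in duplicate, actives retested in concentration series; gain of signal versus DMSO.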

[18] = biological target: Protein deacetylase HDAC6 (Homo sapiens) (UniProt Q9UBN7); assay: NVS_ENZ_hHDAC6: NovaScreen (NVS) Enzymatic Assay for human Histone Deacetylase 6 (HDAC6) (AID 2283164)
How it was run: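 Recombinant human HDAC6 with fluorescent substrate, 1 h; product separated from substrate by electrophoretic mobility shift. Primary screen in duplicate at 25 uM; actives retested singly in concentration-response up to 50 uM, fitted relative to DMSO.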

[19] = biological target: rat Monoamine Oxidase, MAO-B, Peripheral (MAOBP), Maob (gene 25750) (UniProt P19643); assay: NVS_ENZ_rMAOBP: NovaScreen (NVS) Enzymatic Assay for rat Monoamine Oxidase, MAO-B, Peripheral (MAOBP) (AID 2283242)
[20] = biological target: Caspase-1 (Homo sapiens) (UniProt P29466); assay: NVS_ENZ_hCASP1: NovaScreen (NVS) Enzymatic Assay for human Caspase 1 (CASP1) (AID 2283132)
How it was run: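 Cell-free enzymatic assay with E. coli-expressed recombinant protein; fluorescence intensity read 1 hour after dosing. Single-concentration duplicate screen at 25 uM, then concentration-response up to 50 uM; activity fitted relative to DMSO, loss of signal meaning inhibition.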

Chain of Ratio of Nucleoli Translocation and Cytoplasm, AR (gene 367) (P10275 whole entry, looked up): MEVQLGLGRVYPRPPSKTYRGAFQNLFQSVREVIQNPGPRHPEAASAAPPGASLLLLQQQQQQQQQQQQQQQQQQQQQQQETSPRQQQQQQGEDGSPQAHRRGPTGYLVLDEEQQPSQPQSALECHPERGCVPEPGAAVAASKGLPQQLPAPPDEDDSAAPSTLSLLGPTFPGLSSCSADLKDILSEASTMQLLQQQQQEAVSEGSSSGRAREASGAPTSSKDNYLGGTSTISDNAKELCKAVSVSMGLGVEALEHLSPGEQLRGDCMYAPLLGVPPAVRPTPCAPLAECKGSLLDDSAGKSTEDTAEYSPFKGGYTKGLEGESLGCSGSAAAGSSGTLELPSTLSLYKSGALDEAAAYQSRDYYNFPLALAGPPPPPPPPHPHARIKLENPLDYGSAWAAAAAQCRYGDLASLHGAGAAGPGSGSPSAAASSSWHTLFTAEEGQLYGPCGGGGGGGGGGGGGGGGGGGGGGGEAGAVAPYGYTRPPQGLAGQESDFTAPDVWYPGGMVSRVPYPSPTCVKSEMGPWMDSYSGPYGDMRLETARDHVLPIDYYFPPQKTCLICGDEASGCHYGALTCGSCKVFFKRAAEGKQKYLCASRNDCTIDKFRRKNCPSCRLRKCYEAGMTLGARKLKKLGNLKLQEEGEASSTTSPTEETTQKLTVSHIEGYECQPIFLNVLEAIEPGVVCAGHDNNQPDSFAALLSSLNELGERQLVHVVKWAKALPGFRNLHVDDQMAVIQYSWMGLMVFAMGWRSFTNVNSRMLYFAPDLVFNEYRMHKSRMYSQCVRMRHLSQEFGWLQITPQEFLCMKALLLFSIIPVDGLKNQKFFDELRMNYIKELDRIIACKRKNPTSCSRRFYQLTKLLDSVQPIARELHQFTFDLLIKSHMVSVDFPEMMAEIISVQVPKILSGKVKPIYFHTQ
Chain of Androgen Receptor/SRC-1 Co-activator, AR (gene 367) (P10275 whole entry, looked up, the tested form may be a part): as the sequence (P10275 whole entry, looked up) above
Chain of Caspase-1 (Homo sapiens) (P29466 whole entry, looked up): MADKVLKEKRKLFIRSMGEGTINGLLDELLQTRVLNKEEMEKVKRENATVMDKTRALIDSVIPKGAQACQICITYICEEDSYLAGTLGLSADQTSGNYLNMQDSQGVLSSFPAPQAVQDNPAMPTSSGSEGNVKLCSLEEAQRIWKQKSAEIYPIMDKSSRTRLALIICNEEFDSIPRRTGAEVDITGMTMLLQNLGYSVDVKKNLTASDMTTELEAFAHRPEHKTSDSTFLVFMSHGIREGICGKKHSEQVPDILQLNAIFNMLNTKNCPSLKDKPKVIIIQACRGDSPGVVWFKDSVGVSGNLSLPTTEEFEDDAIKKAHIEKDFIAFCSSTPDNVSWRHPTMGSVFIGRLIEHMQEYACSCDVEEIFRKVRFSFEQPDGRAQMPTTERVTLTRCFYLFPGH
Chain of Bile acid receptor (Homo sapiens) (Q96RI1 whole entry, looked up): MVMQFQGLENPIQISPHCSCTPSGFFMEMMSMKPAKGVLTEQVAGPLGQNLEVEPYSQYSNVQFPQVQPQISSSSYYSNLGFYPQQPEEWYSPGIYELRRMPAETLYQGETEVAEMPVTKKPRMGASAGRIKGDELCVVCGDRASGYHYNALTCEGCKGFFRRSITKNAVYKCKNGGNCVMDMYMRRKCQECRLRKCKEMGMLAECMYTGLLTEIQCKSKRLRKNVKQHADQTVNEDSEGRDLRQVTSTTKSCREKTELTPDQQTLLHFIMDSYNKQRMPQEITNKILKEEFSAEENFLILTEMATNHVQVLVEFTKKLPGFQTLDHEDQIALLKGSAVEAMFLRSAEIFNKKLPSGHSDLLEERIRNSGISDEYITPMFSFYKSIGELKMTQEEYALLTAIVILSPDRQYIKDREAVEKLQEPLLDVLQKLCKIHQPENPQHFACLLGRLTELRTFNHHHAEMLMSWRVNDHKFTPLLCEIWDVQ
Chain of rat Monoamine Oxidase, MAO-B, Peripheral (MAOBP), Maob (gene 25750) (P19643 whole entry, looked up): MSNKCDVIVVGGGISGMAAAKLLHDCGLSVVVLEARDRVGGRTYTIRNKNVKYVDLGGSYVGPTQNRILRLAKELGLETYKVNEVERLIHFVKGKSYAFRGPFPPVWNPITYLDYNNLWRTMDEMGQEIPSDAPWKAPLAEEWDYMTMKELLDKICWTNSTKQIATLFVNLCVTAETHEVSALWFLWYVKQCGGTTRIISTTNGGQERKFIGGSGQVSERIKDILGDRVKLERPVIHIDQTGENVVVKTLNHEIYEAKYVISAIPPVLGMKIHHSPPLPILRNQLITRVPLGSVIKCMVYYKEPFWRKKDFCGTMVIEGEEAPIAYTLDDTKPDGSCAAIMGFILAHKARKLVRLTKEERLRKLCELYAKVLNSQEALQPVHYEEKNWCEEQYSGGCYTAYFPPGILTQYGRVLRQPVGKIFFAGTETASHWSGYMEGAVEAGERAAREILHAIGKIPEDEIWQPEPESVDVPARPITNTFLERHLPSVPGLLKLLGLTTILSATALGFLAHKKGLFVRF
Chain of Protein deacetylase HDAC6 (Homo sapiens) (Q9UBN7 whole entry, looked up): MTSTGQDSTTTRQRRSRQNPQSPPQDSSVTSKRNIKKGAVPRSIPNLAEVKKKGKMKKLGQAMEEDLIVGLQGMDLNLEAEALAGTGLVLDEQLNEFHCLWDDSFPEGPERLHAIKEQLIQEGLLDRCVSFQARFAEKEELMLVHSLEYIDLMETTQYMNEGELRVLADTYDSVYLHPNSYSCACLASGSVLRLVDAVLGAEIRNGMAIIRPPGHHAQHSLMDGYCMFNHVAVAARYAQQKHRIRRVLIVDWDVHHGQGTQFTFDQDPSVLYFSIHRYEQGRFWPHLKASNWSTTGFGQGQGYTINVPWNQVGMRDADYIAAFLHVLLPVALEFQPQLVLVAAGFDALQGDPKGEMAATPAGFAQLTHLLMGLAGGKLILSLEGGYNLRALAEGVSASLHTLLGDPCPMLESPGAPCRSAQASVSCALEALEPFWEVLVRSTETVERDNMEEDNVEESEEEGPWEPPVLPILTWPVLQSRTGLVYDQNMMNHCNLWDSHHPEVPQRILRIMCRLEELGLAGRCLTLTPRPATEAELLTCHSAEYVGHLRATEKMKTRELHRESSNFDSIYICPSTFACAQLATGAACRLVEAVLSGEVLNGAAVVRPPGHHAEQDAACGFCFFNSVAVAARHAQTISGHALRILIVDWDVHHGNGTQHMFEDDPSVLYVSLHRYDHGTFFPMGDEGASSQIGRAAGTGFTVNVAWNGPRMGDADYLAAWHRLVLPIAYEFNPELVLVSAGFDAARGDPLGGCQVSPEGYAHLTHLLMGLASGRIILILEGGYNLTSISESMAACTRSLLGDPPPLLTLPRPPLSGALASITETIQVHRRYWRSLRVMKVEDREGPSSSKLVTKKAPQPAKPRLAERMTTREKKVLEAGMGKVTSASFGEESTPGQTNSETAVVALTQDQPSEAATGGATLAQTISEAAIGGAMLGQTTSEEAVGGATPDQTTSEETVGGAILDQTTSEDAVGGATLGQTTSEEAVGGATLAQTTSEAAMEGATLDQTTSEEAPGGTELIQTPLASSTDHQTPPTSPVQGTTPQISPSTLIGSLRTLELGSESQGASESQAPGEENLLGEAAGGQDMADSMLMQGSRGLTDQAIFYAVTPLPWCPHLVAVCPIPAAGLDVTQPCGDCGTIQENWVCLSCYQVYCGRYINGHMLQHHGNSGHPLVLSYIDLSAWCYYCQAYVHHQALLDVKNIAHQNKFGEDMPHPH
Chain of D(1A) dopamine receptor (Homo sapiens) (P21728 whole entry, looked up): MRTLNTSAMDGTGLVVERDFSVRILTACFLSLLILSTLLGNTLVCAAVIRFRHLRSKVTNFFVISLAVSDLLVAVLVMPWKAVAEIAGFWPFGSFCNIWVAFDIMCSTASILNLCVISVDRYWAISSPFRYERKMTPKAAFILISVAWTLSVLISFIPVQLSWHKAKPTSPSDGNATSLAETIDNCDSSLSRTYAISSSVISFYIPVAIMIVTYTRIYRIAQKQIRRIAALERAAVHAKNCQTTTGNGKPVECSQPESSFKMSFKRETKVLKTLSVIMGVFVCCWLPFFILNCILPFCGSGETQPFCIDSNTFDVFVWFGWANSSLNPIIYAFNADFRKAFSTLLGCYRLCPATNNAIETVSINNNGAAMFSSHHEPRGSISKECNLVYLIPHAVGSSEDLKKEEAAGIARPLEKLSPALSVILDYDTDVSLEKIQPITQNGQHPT

O=C=Nc1ccccc1
outcome [1]: inactive

O=C1C=CC(=O)C=C1
AC50 [2]: 12.8 µM (active)

O=[N+]([O-])O
outcome [3]: inactive | outcome [4]: inactive | outcome [5]: inactive

CN(C)N
outcome [6]: inactive | outcome [7]: inactive | outcome [8]: inactive | outcome [9]: inactive | outcome [10]: inactive

CNC(=O)Oc1cc(C)c(SC)c(C)c1
outcome [2]: inactive | outcome [11]: inactive | outcome [12]: inactive | outcome [9]: inactive

Cc1ccc(OP(=O)(Oc2ccc(C)cc2)Oc2ccc(C)cc2)cc1 (tested in a mixture with another compound)
outcome [13]: inactive | outcome [4]: inactive | outcome [5]: inactive | outcome [14]: inactive | outcome [15]: inactive | outcome [16]: inactive

CC1(C)[C@H](C(=O)O[C@H](C#N)c2cccc(Oc3ccccc3)c2)[C@@H]1C=C(Br)Br
outcome [6]: inactive | outcome [7]: inactive | outcome [8]: inactive | AC50 [14]: 3.1 µM (active) | AC50 [15]: 7.16 µM (active) | AC50 [16]: 8.89 µM (active)

O=C(NC(=O)c1c(F)cccc1F)Nc1ccc(Oc2ccc(C(F)(F)F)cc2Cl)cc1F
outcome [1]: inactive | outcome [3]: inactive

CC(=O)C=Cc1ccccc1
outcome [13]: inactive

O=C(O)CCl
outcome [10]: inactive

c1ccc(Nc2ccc3ccccc3c2)cc1
outcome [11]: inactive | outcome [12]: inactive

Cc1nn(C)c(Oc2ccccc2)c1C=NOCc1ccc(C(=O)OC(C)(C)C)cc1
outcome [17]: inactive

N#CSCSc1nc2ccccc2s1
AC50 [18]: 25 µM (active)

CCN(CC)CCOc1ccc(C(=C(Cl)c2ccccc2)c2ccccc2)cc1
outcome [18]: inactive | AC50 [19]: 3.9 µM (active) | outcome [17]: inactive

CSc1ccc(Oc2ccc(S(N)(=O)=O)cc2CN(C)C)cc1C
outcome [18]: inactive

CN(C)c1ccc(C(=C2C=CC(=[N+](C)C)C=C2)c2ccc(N(C)C)cc2)cc1
outcome [20]: inactive | AC50 [19]: 25 µM (active)

Oc1cc2ccccc2c2ccccc12
AC50 [20]: 12.1 µM (active)

O=C(c1ccc(O)cc1O)c1ccc(O)cc1O
outcome [19]: inactive

CC1(C)C(=O)N(Br)C(=O)N1Br
outcome [17]: inactive

COc1cc(-c2nc(NC(=O)c3cc4cc(C)cc(C)c4n3CC(=O)O)sc2CCC2CCCCC2)c(OC)cc1Cl
AC50 [20]: 29.1 µM (active)

— PubChem BioAssay (EPA / NIEHS)
